This passage reports growth results from PubChem BioAssay (NCI).

“And” between values parts separate entries of the source, which are not always exact repeats. Equal entries are not always repeated. This is part of a sample that, as a whole, favours compounds with a hit. Of some 83,000 tested, about 20% had one in any assay.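 Single-dose data. Exposure time 48 hours. Values below 10 considered active.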 The source made the active and inactive calls.

Among the test systems are NCI-H23 lung; NCI-H226 lung; NCI-H322M lung; HOP-62 NSCLC; NCI-H460 lung; HOP-92 NSCLC; NCI-H522 lung; 786-0 renal; COLO 205 colon; DU-145 prostate; K-562 leukemia; MALME-3M melanoma; MDA-MB-231 breast; RXF 393 renal; SF-268 CNS; SF-295 CNS; SF-539 CNS; UACC-257 melanoma; M14 melanoma; A549/ATCC NSCLC.
What all share (assay): NCI-60 one-dose screen, 48 h (100 = growth as untreated, 0 = no growth, -100 = all killed)
Common to all, as to conditions: 10 µM unless noted

Regarding `Clc1ccc(SSc2ccc(Cl)cc2)cc1`, the growth was 94.1% (inactive) and 85.5% (inactive) in the assay with NCI-H23 lung; 104% (inactive) and 79.5% (inactive) in the assay with NCI-H226 lung; 95.6% (inactive) and 108% (inactive) in the assay on NCI-H322M lung; 102% (inactive) and 98% (inactive) with HOP-62 NSCLC; 98.1% (inactive) and 79.5% (inactive) in the assay on NCI-H460 lung; 76% (inactive) and 74.2% (inactive) with HOP-92 NSCLC. Further, the growth in the assay on NCI-H522 lung was 87.9% (inactive) and 81.8% (inactive); in the assay with 786-0 renal, 96.5% (inactive) and 66.8% (inactive); in the assay on COLO 205 colon, 99.6% (inactive) and 113% (inactive); in the assay on DU-145 prostate, 103% (inactive) and 109% (inactive); in the assay on K-562 leukemia it was 100% (inactive); in the assay with MALME-3M melanoma it was 95% (inactive) and 119% (inactive). In addition, the growth was 107% (inactive) and 62.2% (inactive) with MDA-MB-231 breast; 96.1% (inactive) and 86% (inactive) with RXF 393 renal; 94.4% (inactive) and 72.4% (inactive) in the assay on SF-268 CNS; 103% (inactive) and 93.8% (inactive) in the assay on SF-295 CNS; 99.5% (inactive) and 88.7% (inactive) in the assay on SF-539 CNS; 91.5% (inactive) and 98.3% (inactive) in the assay with UACC-257 melanoma. Moreover, the growth in the assay on M14 melanoma was 93.6% (inactive) and 94.1% (inactive).

Regarding `COc1cc2c(Nc3ccc(Cl)c(Cl)c3F)ncnc2cc1OCC1C[C@@H]2CN(C)C[C@@H]2C1` (stereo partly specified), the growth in the assay on NCI-H23 lung is -82.2% (active) and 40% (inactive); in the assay on NCI-H226 lung it was -65.1% (active) and 46% (inactive); in the assay on NCI-H322M lung it was -96.4% (active) and 21.5% (inactive); in the assay on HOP-62 NSCLC it was -87.2% (active) and 16.6% (inactive); with NCI-H460 lung it was -79.4% (active) and 21.6% (inactive); with HOP-92 NSCLC, -84.5% (active) and 16.3% (inactive). In addition, the growth was -80.7% (active) and -36.8% (active) with NCI-H522 lung; -92.8% (active) and 15.8% (inactive) in the assay with A549/ATCC NSCLC; -91.9% (active) and -22.5% (active) in the assay with 786-0 renal; -84.6% (active) and -25.1% (active) with COLO 205 colon; -83.6% (active) and 25.4% (inactive) in the assay with DU-145 prostate; -39.5% (active) and -0.692% (active) with K-562 leukemia. Besides, the growth in the assay with MALME-3M melanoma was -93.5% (active) and -34.7% (active); with MDA-MB-231 breast, -87.5% (active) and -9.5% (active); in the assay on RXF 393 renal, -95.2% (active) and -65.2% (active); in the assay with SF-268 CNS it was -70.2% (active) and 24% (inactive); with SF-295 CNS it was -93.6% (active) and -55.7% (active); in the assay on SF-539 CNS it was -93.9% (active) and 17.5% (inactive). For the same compound, the growth in the assay on UACC-257 melanoma was -87.8% (active) and -64% (active); in the assay on M14 melanoma it was -71.1% (active) and -62.8% (active).

On to `Cc1cc(O)c2c(c1)C(=O)c1cc(O)cc(O)c1C2=O`, for which the growth is 71% (inactive) and 91.7% (inactive) with NCI-H23 lung; 84.8% (inactive) and 90.8% (inactive) in the assay on NCI-H226 lung; 94.6% (inactive) and 107% (inactive) with NCI-H322M lung; 97.9% (inactive) and 78.1% (inactive) in the assay with HOP-62 NSCLC; 98% (inactive) and 102% (inactive) with NCI-H460 lung; -3.28% (active) and 20.5% (inactive) in the assay on HOP-92 NSCLC. Further, the growth with NCI-H522 lung is 61% (inactive) and 78.8% (inactive); in the assay with 786-0 renal it was 74.6% (inactive) and 83.3% (inactive); in the assay on COLO 205 colon, 102% (inactive) and 96.7% (inactive); in the assay on DU-145 prostate it was 87.2% (inactive) and 104% (inactive); with K-562 leukemia it was 75.9% (inactive) and 87.9% (inactive); with MALME-3M melanoma, 54.4% (inactive) and 94.1% (inactive). Besides, the growth is 78.7% (inactive) and 87.3% (inactive) in the assay on MDA-MB-231 breast; 90.7% (inactive) and 107% (inactive) with RXF 393 renal; 89.8% (inactive) and 97.6% (inactive) with SF-268 CNS; 82.8% (inactive) and 94.9% (inactive) in the assay on SF-295 CNS; 93.1% (inactive) and 86% (inactive) in the assay with SF-539 CNS; 84.8% (inactive) and 92.2% (inactive) in the assay on UACC-257 melanoma. The growth in the assay with M14 melanoma is 110% (inactive) and 93.6% (inactive).

For the compound `CC(=O)c1ccc2c(c1)N(CCCN1CCN(CCO)CC1)c1ccccc1S2`, the growth was 98.1% (inactive) and 55.9% (inactive) in the assay on NCI-H23 lung; 84.5% (inactive) and 68.2% (inactive) in the assay with NCI-H226 lung; 98.8% (inactive) and 46.9% (inactive) with NCI-H322M lung; 90.7% (inactive) and 43.1% (inactive) with HOP-62 NSCLC; 101% (inactive) and -11.3% (active) in the assay with NCI-H460 lung; -3.7% (active) in the assay with HOP-92 NSCLC. In addition, the growth is 67.3% (inactive) and 35.3% (inactive) in the assay with NCI-H522 lung; 85.9% (inactive) and -18.4% (active) in the assay with 786-0 renal; 134% (inactive) and -82.8% (active) with COLO 205 colon; 104% (inactive) and 53.3% (inactive) in the assay with DU-145 prostate; 95.3% (inactive) and -16.7% (active) in the assay with K-562 leukemia; 86.5% (inactive) and -80% (active) with MALME-3M melanoma. Further, the growth is 91% (inactive) and -12.3% (active) in the assay on MDA-MB-231 breast; 32.6% (inactive) and -8.21% (active) with RXF 393 renal; 98.3% (inactive) and 37.5% (inactive) with SF-268 CNS; 100% (inactive) and -53% (active) in the assay with SF-295 CNS; 89% (inactive) and 14.7% (inactive) in the assay on SF-539 CNS; 30.4% (inactive) and -66.5% (active) in the assay with UACC-257 melanoma. In the assay with M14 melanoma, the growth was 94.8% (inactive) and -87.4% (active).

Regarding `Cc1ccc(-c2noc(CC(=O)c3ccc([N+](=O)[O-])cc3)n2)cc1`, the growth in the assay with NCI-H23 lung is 95.9% (inactive); in the assay on NCI-H226 lung, 92.9% (inactive); with NCI-H322M lung, 105% (inactive); with NCI-H460 lung it was 103% (inactive); in the assay on HOP-92 NSCLC it was 101% (inactive); with NCI-H522 lung, 95.2% (inactive). Besides, the growth in the assay with A549/ATCC NSCLC was 94.6% (inactive); in the assay with 786-0 renal it was 99.6% (inactive); in the assay on COLO 205 colon it was 109% (inactive); with DU-145 prostate, 101% (inactive); in the assay on K-562 leukemia it was 89.1% (inactive); with MALME-3M melanoma, 110% (inactive). Further, the growth is 104% (inactive) in the assay with MDA-MB-231 breast; 102% (inactive) in the assay with RXF 393 renal; 95.6% (inactive) in the assay with SF-268 CNS; 99% (inactive) in the assay with SF-295 CNS; 98.2% (inactive) with SF-539 CNS; 107% (inactive) in the assay with UACC-257 melanoma. Moreover, the growth in the assay on M14 melanoma is 96.5% (inactive).
